Test results from PubChem BioAssay (NCATS).
Inconclusive results are not listed. Active and inactive are the calls of the source. Calls follow the shape of the dose curve; as a rule, active = well fitted curve in the direction sought with a large enough effect; inconclusive = small, poorly fitted or top-dose-only effect, or another doubt; inactive = no such curve, though single readings can be large; an effect the other way counts as inactive or inconclusive.

Experiments:
[1] = Quantitative High-Throughput drug screen in 47 multiple myeloma cell lines against the NCATS MIPE library collection: Karpas25_ECACC cell viability assay (AID 1918968; also: potency is read from the fitted curve at half-maximal effect; nearly all actives have a fitted effect of over 35% in size)
Method in brief: (§1)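 Luminescent ATP measurement with CellTiter-Glo gives viability, scaled between DMSO-only wells (100%) and media-only wells (0%). Cells, 500 per well, faced library compounds for 48 hours at 37C.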

[2] = Quantitative High-Throughput drug screen in 47 multiple myeloma cell lines against the NCATS MIPE library collection: OCIMY1_PLB cell viability assay (AID 1918979); also: nearly all actives have a fitted effect of over 35% in size; also: potency is read from the fitted curve at half-maximal effect
Method in brief: (§2)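 ATP-based luminescence (CellTiter-Glo, 5 min RT incubation) quantified surviving cells following two days' treatment with MIPE 4.0 agents at 37 °C, 5% CO2.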

[3] = Quantitative High-Throughput drug screen in 47 multiple myeloma cell lines against the NCATS MIPE library collection: KMS27_JCRB cell viability assay (AID 1918970); details: KMS27 myeloma cells, CellTiter-Glo ATP viability, 48 h; viability (% of DMSO): at 45.8 µM (top of the series); also: nearly all actives have a fitted effect of over 30% in size; also: potency is read from the fitted curve at half-maximal effect
Method in brief: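 Viability inhibition screen, 48 h compound exposure, luminescent ATP read-out.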

[4] = Quantitative High-Throughput drug screen in 47 multiple myeloma cell lines against the NCATS MIPE library collection: KMS12BM_JCRB cell viability assay (AID 1918971); also: nearly all actives have a fitted effect of over 35% in size; also: potency is read from the fitted curve at half-maximal effect
Method in brief: (§3)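 Inhibition of cell viability is measured here. Each line was plated at 500 cells per well, treated with MIPE 4.0 drugs, kept 48 hours at 37C, then assayed for ATP content by CellTiter-Glo luminescence.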

[5] = Quantitative High-Throughput drug screen in 47 multiple myeloma cell lines against the NCATS MIPE library collection: KMS12PE_JCRB cell viability assay (AID 1918972); also: nearly all actives have a fitted effect of over 30% in size; also: potency is read from the fitted curve at half-maximal effect
Method in brief: as §3

[6] = Quantitative High-Throughput drug screen in 47 multiple myeloma cell lines against the NCATS MIPE library collection: KMS26_JCRB cell viability assay (AID 1918975); also: nearly all actives have a fitted effect of over 45% in size; also: potency is read from the fitted curve at half-maximal effect
Method in brief: as §3

[7] = Quantitative High-Throughput drug screen in 47 multiple myeloma cell lines against the NCATS MIPE library collection: MMM1_PLB cell viability assay (AID 1918976); also: potency is read from the fitted curve at half-maximal effect; nearly all actives have a fitted effect of over 35% in size
Method in brief: as §2

[8] = Quantitative High-Throughput drug screen in 47 multiple myeloma cell lines against the NCATS MIPE library collection: MOLP8_DSMZ cell viability assay (AID 1918977); also: nearly all actives have a fitted effect of over 45% in size; also: potency is read from the fitted curve at half-maximal effect
Method in brief: as §2

[9] = Quantitative High-Throughput drug screen in 47 multiple myeloma cell lines against the NCATS MIPE library collection: NCIH929_DSMZ cell viability assay (AID 1918978); also: nearly all actives have a fitted effect of over 35% in size; also: potency is read from the fitted curve at half-maximal effect
Method in brief: as §2

[10] = Quantitative High-Throughput drug screen in 47 multiple myeloma cell lines against the NCATS MIPE library collection: MM1S_ATCC cell viability assay (AID 1918980); also: potency is read from the fitted curve at half-maximal effect; nearly all actives have a fitted effect of over 45% in size
Method in brief: as §2

[11] = Quantitative High-Throughput drug screen in 47 multiple myeloma cell lines against the NCATS MIPE library collection: MM1R_ATCC cell viability assay (AID 1918981); also: nearly all actives have a fitted effect of over 35% in size; also: potency is read from the fitted curve at half-maximal effect
Method in brief: as §2

[12] = Quantitative High-Throughput drug screen in 47 multiple myeloma cell lines against the NCATS MIPE library collection: KMS28PE_JCRB cell viability assay (AID 1918983); also: nearly all actives have a fitted effect of over 35% in size; also: potency is read from the fitted curve at half-maximal effect
Method in brief: as §2

[13] = Quantitative High-Throughput drug screen in 47 multiple myeloma cell lines against the NCATS MIPE library collection: H1112_PLB cell viability assay (AID 1918967; also: nearly all actives have a fitted effect of over 30% in size)
Method in brief: as §1

[14] = Quantitative High-Throughput drug screen in 47 multiple myeloma cell lines against the NCATS MIPE library collection: L363_DSMZ cell viability assay (AID 1918984); details: L363 myeloma viability, CellTiter-Glo ATP luminescence, 48 h; viability (% of control): at 45.8 µM (top of the series); also: nearly all actives have a fitted effect of over 40% in size; also: potency is read from the fitted curve at half-maximal effect
Method in brief: as §2

[15] = Quantitative High-Throughput drug screen in 47 multiple myeloma cell lines against the NCATS MIPE library collection: KMS20_JCRB cell viability assay (AID 1918973); also: nearly all actives have a fitted effect of over 45% in size; also: potency is read from the fitted curve at half-maximal effect
Method in brief: as §1

[16] = Quantitative High-Throughput drug screen in 47 multiple myeloma cell lines against the NCATS MIPE library collection: KMS34_JCRB cell viability assay (AID 1918985); also: nearly all actives have a fitted effect of over 40% in size; also: potency is read from the fitted curve at half-maximal effect
Method in brief: as §2

[17] = Quantitative High-Throughput drug screen in 47 multiple myeloma cell lines against the NCATS MIPE library collection: LP1_DSMZ cell viability assay (AID 1918982); also: nearly all actives have a fitted effect of over 35% in size; also: potency is read from the fitted curve at half-maximal effect
Method in brief: as §2

[18] = Quantitative High-Throughput drug screen in 47 multiple myeloma cell lines against the NCATS MIPE library collection: KMS21BM_JCRB cell viability assay (AID 1918974); details: ATP luminescence, 48 h; viability: at 45.8 µM (top of the series); also: potency is read from the fitted curve at half-maximal effect
Method in brief: as §1

Measured: Potency

CNC(=O)c1c(-c2ccc(F)cc2)oc2cc(N(CCO)S(C)(=O)=O)c(C3CC3)cc12
active: [1] 20.9 µM | [2] 18.7 µM

CC(C)C[C@@H](C(=O)N[C@H](C(=O)OC1CCCC1)c1ccccc1)[C@H](O)C(=O)NO
active: [1] 20.9 µM | [3] 2.64 µM | [4] 18.7 µM | [5] 2.09 µM | [6] 18.7 µM | [7] 23.5 µM | [8] 23.5 µM | [9] 18.7 µM | [2] 16.6 µM | [10] 20.9 µM | [11] 18.7 µM | [12] 23.5 µM

CN1CC(=O)N2C(Cc3c([nH]c4ccccc34)[C@H]2c2ccc3c(c2)OCO3)C1=O (some centres undefined)
active: [4] 1.32 µM
inactive: [13] | [3] | [8] | [9] | [2] | [12] | [14]

Cn1c(=O)c(Oc2ccc(F)cc2F)cc2cnc(NC3CCOCC3)nc21
active: [4] 16.6 µM | [7] 1.87 µM | [11] 7.43 µM | [16] 1.32 µM
inactive: [13] | [3] | [15] | [6] | [9] | [12]

C[C@@]1(c2cc(-c3cncnc3)c(F)cc2F)CCSC(N)=N1
inactive: [4] | [6] | [2] | [11] | [17] | [16]
active: [15] 9.35 µM | [9] 2.96 µM | [14] 1.48 µM

CC(C)C[C@@H](N)[C@H](O)C(=O)N[C@H](C(=O)N[C@H](C(=O)N[C@@H](CC(=O)O)C(=O)O)C(C)C)C(C)C
active: [7] 1.66 µM
inactive: [3] | [4] | [5] | [2] | [17] | [12] | [14]

CC(C)[C@H](O)C(=O)N[C@@H](C)C(=O)N[C@@H]1C(=O)N(C)CCc2ccccc21
inactive: [13] | [5] | [15] | [6] | [2] | [11] | [17] | [14] | [16]
active: [7] 23.5 µM | [8] 0.0053 µM

CCCCC(C=O)NC(=O)C(CC(C)C)NC(=O)OCc1ccccc1 (centres undefined)
inactive: [13] | [3] | [5] | [2] | [14]
active: [4] 20.9 µM | [7] 6.62 µM | [9] 20.9 µM | [17] 20.9 µM | [12] 23.5 µM

COC(=O)N1CCN(Cc2cccc(NC(=O)Nc3ccc(C)nc3)c2F)CC1
inactive: [3] | [5] | [8] | [9] | [2] | [16]
active: [4] 20.9 µM | [17] 16.6 µM

C#CCN(C)CC1=Cc2ccccc2Oc2ccccc21
active: [4] 16.6 µM | [12] 18.7 µM
inactive: [13] | [5] | [8] | [9]

CCC(=O)N1CCN(c2ccc(-n3c(=O)ccc4cnc5ccc(-c6cnc7ccccc7c6)cc5c43)cc2C(F)(F)F)CC1
active: [1] 0.0332 µM | [4] 0.0047 µM | [18] 37.2 nM | [6] 0.0743 µM | [8] 0.0332 µM | [10] 0.0662 µM | [11] 0.0372 µM | [12] 0.0093 µM | [16] 0.0059 µM
inactive: [14]

CC(=O)OCC(=O)[C@@]12OC(C)(C)O[C@H]1C[C@H]1[C@@H]3C[C@H](F)C4=CC(=O)C=C[C@]4(C)[C@@]3(F)[C@@H](O)C[C@@]12C
active: [17] 0.0264 µM
not listed: [1] | [4] | [7] | [8] | [9] | [10] | [18]
inactive: all other assays above

Cc1cc(NC(=O)Nc2ccc(N(C)C)cc2)c2cc(F)cc(F)c2n1
active: [1] 3.72 µM | [5] 1.66 µM | [7] 20.9 µM | [8] 23.5 µM | [10] 16.6 µM
inactive: [3] | [9] | [2] | [12]
